Experimental data as given in ChEMBL document CHEMBL4888484, “Replenishing the malaria drug discovery pipeline: Screening and hit evaluation of the MMV Hit Generation Library 1 (HGL1) against asexual blood stage Plasmodium falciparum ,using a nano luciferase reporter read-out” (2022).
In all, about 150,000 compounds went through this assay and about 540 (0.36%) showed an effect of 50% or more. Only a selection was taken, and strong results are over-represented in it overall.

What follows are molecules tested on Plasmodium falciparum (assay: Primary screen in NF54 nanoGlo assay, in single point, at 2uM, 72h; a lower Z score goes with more inhibition). Settings: timepoint 72 hour.
Assay type: functional, Erythrocyte
In the case of `O=C(CCC1CCCCC1)NC1CCN(c2cn[nH]c(=O)c2)CC1`, the “% Inhibition” value is reported as -10% and the Z score is reported as 1.05.
With `CCC(=O)N(Cc1ccc(-c2ccc(Cl)cc2)o1)[C@H]1CCS(=O)(=O)C1` the “% Inhibition” value was 63% and the Z score was -8.22.
For `C[C@@]1(C(=O)NCc2ccccc2)Cn2nc(-c3ccccc3)cc2C(=O)N1C1CC1`, the “% Inhibition” value was 9% and the Z score was -1.39.
In the case of `O=C(NC1CC1c1ccc(F)cc1)N1CCN(c2ccccc2O)CC1` (centres undefined), the “% Inhibition” value is reported as -7% and the Z score is reported as 1.5.
For `COc1cccc(C(=O)N2CCC([C@]3(CCC(C)C)NC(=O)N(CCN(C)C)C3=O)CC2)c1OC`, the “% Inhibition” value was -8% and the Z score was 1.37.
`CCCCN1C(=O)[C@](NS(=O)(=O)c2ccc(NC(C)=O)cc2)(C(F)(F)F)C(C(C)=O)=C1C` was tested, and the “% Inhibition” value was -7% and the Z score was 0.92.
In the case of `COC1CCCC(CC(=O)NC2CC(=O)N(C)C2)C1` (centres undefined), the “% Inhibition” value is reported as 2% and the Z score is reported as -0.4.
With `CC[C@H]1CCCCCN1C(=O)NCCc1nnc(C)s1` the “% Inhibition” value was -9% and the Z score was 1.2.
For `C[C@H]1Cc2ccccc2N1C(=O)Cn1cc(-c2ccn(C)n2)nn1`, the “% Inhibition” value was 6% and the Z score was -0.77.
With `CC1=C(C(=O)NCCC(F)(F)F)Cn2nnnc2N1C` the “% Inhibition” value was 0% and the Z score was 0.01.
For `O=C(O)c1ccc(Nc2c3ccccc3nc3ccccc23)cc1`, the “% Inhibition” value was -3% and the Z score was 0.3.
For `O=S1(=O)CCC(CNC2CCc3ccc(F)cc32)C1` (centres undefined), the “% Inhibition” value was -8% and the Z score was 1.29.
With `O=C(N[C@@H]1CN(Cc2ccccn2)CCC[C@H]1O)c1ccc(OCc2ccccc2)cc1` the “% Inhibition” value was 59% and the Z score was -6.9.
In the case of `CC(C)Nc1nc2nonc2n2cnnc12`, the “% Inhibition” value is reported as 77% and the Z score is reported as -8.71.
With `Cc1cc(C)cc(CCNC(=O)CN(C)S(C)(=O)=O)c1` the “% Inhibition” value was -4% and the Z score was 0.7.
With `c1cc(-c2ccc(N3CCNCC3)nn2)ccn1` the “% Inhibition” value was 5% and the Z score was -1.03.
`OC1CCC(NC(=NC2CC2)NCc2ccccc2F)CC1` (centres undefined) was tested, and the “% Inhibition” value was -9% and the Z score was 1.4.
With `O=C1C[C@@H](C(=O)N2CC(Cc3ccoc3)C2)NC(=O)N1` the “% Inhibition” value was -12% and the Z score was 1.39.
For `CC(C)c1cc(=O)[nH]c(-n2nc(C3CC3)cc2NC(=O)c2ccc(F)c(F)c2)n1`, the “% Inhibition” value was 5% and the Z score was -0.72.
In the case of `CCn1cc(C#N)c(=O)c2cc(F)c(N3CCN(Cc4ccccc4)CC3)cc21`, the “% Inhibition” value is reported as 68% and the Z score is reported as -7.22.
In the case of `COc1cc(C(=O)NCc2cccnc2)ccc1OCC(=O)Nc1cccc(C(F)(F)F)c1`, the “% Inhibition” value is reported as 3% and the Z score is reported as -0.33.
For `O=C(NCCCOCC(F)(F)F)NC1CCCC2OCCC12` (centres undefined), the “% Inhibition” value was -14% and the Z score was 1.44.
With `Cc1cccc(OCC(=O)Nc2cc(-c3noc(C)n3)sc2C)c1` the “% Inhibition” value was -14% and the Z score was 2.32.
With `CCOc1cc(-c2cc(-c3ccccc3O)nc3ccc4ccccc4c23)cc(Br)c1O` the “% Inhibition” value was 82% and the Z score was -8.45.
In the case of `Cc1ccc(F)c(NS(=O)(=O)c2cc(-c3ccn[nH]3)oc2C)c1`, the “% Inhibition” value is reported as 2% and the Z score is reported as -0.25.
For `COc1nc(N[C@H]2CCCN(C)C2)ncc1F`, the “% Inhibition” value was 3% and the Z score was -0.5.
In the case of `O=C(N[C@H]1CCn2nccc2C1)c1ccc(OC(F)F)cn1`, the “% Inhibition” value is reported as -8% and the Z score is reported as 0.97.
With `O=C(COc1ccccc1Cl)Nc1ccc(C2(c3ccc(NC(=O)COc4ccccc4Cl)cc3)c3ccccc3-c3ccccc32)cc1` the “% Inhibition” value was 38% and the Z score was -1.02.
In the case of `COc1ccc(-n2nc(C(=O)N3CCN(C)CC3)c(=O)n(Cc3cccc(C(F)(F)F)c3)c2=O)cc1OC`, the “% Inhibition” value is reported as -2% and the Z score is reported as 0.34.
With `O=C(c1ccc(F)cc1)N1CCC(N2CCS(=O)(=O)CC2)CC1` the “% Inhibition” value was -12% and the Z score was 1.04.
In the case of `CCCc1cc(C(=O)N2C[C@@H]3CC[C@H]2CN(C(C)=O)C3)n(C)n1`, the “% Inhibition” value is reported as 3% and the Z score is reported as -0.61.
With `O=C(c1cccc(-n2cnnn2)c1)N1CCN(C(c2ccccc2)c2ccccc2)CC1` the “% Inhibition” value was 10% and the Z score was -1.28.
`Cc1cccc([C@@H](NC(=O)Nc2ncco2)C(F)(F)F)c1` was tested, and the “% Inhibition” value was 54% and the Z score was 1.59.
In the case of `CNc1nc(N2C[C@H]3CC[C@@H](C2)N(C)C3=O)nc2c1CCC2`, the “% Inhibition” value is reported as 6% and the Z score is reported as -0.76.
In the case of `Cc1cnc(NC(=O)c2cccc3ccccc23)s1`, the “% Inhibition” value is reported as -12% and the Z score is reported as 2.18.
With `CCc1cccc(NC(=O)Cc2nc(-c3cccnc3)n[nH]2)c1` the “% Inhibition” value was -13% and the Z score was 2.1.
`C#CCCCCC(=O)Nc1ccc(C#N)cn1` was tested, and the “% Inhibition” value was 4% and the Z score was -0.84.
In the case of `Cc1ccncc1CN(C)C(=O)[C@]1(O)CCc2cc(Br)ccc2C1`, the “% Inhibition” value is reported as -5% and the Z score is reported as 1.08.
`CCn1ccc(C(=O)N[C@H]2CCOC[C@@H]2OC)n1` was tested, and the “% Inhibition” value was -7% and the Z score was 0.83.
For `CN(C)S(=O)(=O)N1CCC2(CCC(=O)N(CCc3ccccn3)C2)CC1`, the “% Inhibition” value was -12% and the Z score was 1.7.
`COc1c(C)cnc(Cn2cnc(N)n2)c1C` was tested, and the “% Inhibition” value was 8% and the Z score was -0.99.
For `CCc1cnccc1NC(=O)CCCC1CCOCC1`, the “% Inhibition” value was -3% and the Z score was 0.38.
With `Cc1cc(-c2cc(O)cc(CC[C@H]3CCCCN3)c2)ccn1` the “% Inhibition” value was 84% and the Z score was -8.44.
In the case of `NC(=O)[C@@H]1CN(Cc2ncc(C(F)(F)F)s2)CCO1`, the “% Inhibition” value is reported as -12% and the Z score is reported as 1.56.
With `COc1ccccc1OCC(=O)Nc1cc(C)nn1-c1nc2c(c(=O)[nH]1)CCC2` the “% Inhibition” value was 1% and the Z score was -0.14.
With `O=C(Nc1ccc(Cl)cn1)c1cccc2ccccc12` the “% Inhibition” value was -6% and the Z score was 1.15.
For `CC[C@H]1CCCCCN1C(=O)c1ccnc(OC2CCC2)c1`, the “% Inhibition” value was -5% and the Z score was 0.5.
For `Cc1nnc(C(C)NC(=O)C2(C)CCCN(C(=O)c3ccccc3)C2)o1` (centres undefined), the “% Inhibition” value was -7% and the Z score was 0.99.
For `CCOc1ccc([C@@]2(O)CN3C=CC=CC3=[N+]2c2ccccc2)cc1`, the “% Inhibition” value was -39% and the Z score was 4.59.
In the case of `CCN1CCN(C2CCN(c3ncc(F)c(OC)n3)CC2)CC1`, the “% Inhibition” value is reported as 51% and the Z score is reported as -7.32.
`C=C1C2CCC3(C4C[C@@H]5[C@@]6(C)CCC[C@]5(C3[C@H]2O)[C@@H]4N(CC)C6)[C@@H]1O` (some centres undefined) was tested, and the “% Inhibition” value was 31% and the Z score was -3.48.
With `O=C(NCCCc1ccccc1)c1ccc(CN2C(=O)CCn3nccc32)cc1` the “% Inhibition” value was 58% and the Z score was -2.28.
With `S=c1cc(-c2ccccc2)n(Cc2ccco2)c2c1CCCC2` the “% Inhibition” value was 54% and the Z score was -6.88.
In the case of `CNC(=O)[C@@H]1C[C@@H](NCc2ccc(C(F)(F)F)cc2)CN1CC(c1ccccc1)c1ccccc1`, the “% Inhibition” value is reported as 2% and the Z score is reported as -0.22.
In the case of `Cc1ncsc1CCNC(=O)[C@H]1CCN(c2ccc(C(F)(F)F)cn2)C1`, the “% Inhibition” value is reported as -4% and the Z score is reported as 0.7.
In the case of `Cn1ccnc1CN1C[C@@H](F)C[C@H]1CNc1ncnc2c1CCCCC2`, the “% Inhibition” value is reported as -4% and the Z score is reported as 0.8.
`CC1(C)C[C@@H](NC(=O)[C@H]2CC[C@H](Cn3cnc4ccccc4c3=O)CC2)CCO1` was tested, and the “% Inhibition” value was -6% and the Z score was 0.79.
In the case of `NC(=O)CN1CCC(Nc2nc3ccccc3n2CCO)CC1`, the “% Inhibition” value is reported as -7% and the Z score is reported as 1.08.
`COc1cc(C)c2[nH]c3c(c(=O)c2c1)CN(CC(=O)Nc1ccc(F)c(C)c1)CC3` was tested, and the “% Inhibition” value was 43% and the Z score was -1.61.
In the case of `Cc1ccc(-c2ccc(C(=O)Nc3cccnc3)o2)cc1Cl`, the “% Inhibition” value is reported as -2% and the Z score is reported as 0.25.
`N#CCc1ncc(CCN2C(=O)c3ccccc3C2=O)s1` was tested, and the “% Inhibition” value was 51% and the Z score was -6.59.
For `CCN(CC)C(=O)c1cnc2snc(C)c2c1N1CCC(C(=O)Nc2cc(F)ccc2F)CC1`, the “% Inhibition” value was 6% and the Z score was -0.96.
In the case of `Cc1cccc(OCCN2C(=O)N[C@@]3(CCCCc4ccccc43)C2=O)c1`, the “% Inhibition” value is reported as 4% and the Z score is reported as -0.78.
`COc1ccc([C@@H]2N(c3ccc(Cl)cc3)OC(=O)N2c2ccccc2)cc1` was tested, and the “% Inhibition” value was 1% and the Z score was -0.09.
In the case of `Cc1ccc(N2C(=O)C[C@]3(CC3(c3ccccc3)c3ccccc3)C2=O)cc1`, the “% Inhibition” value is reported as 73% and the Z score is reported as -0.64.
With `O=C(CCN(CCc1ccccc1)c1nc(C2CC2)nc2ccccc12)Nc1ccccc1` the “% Inhibition” value was 0% and the Z score was -0.06.
`COc1ccc(-c2cn3cc(-c4ccccc4)c4c3n2CCCC4)cc1` was tested, and the “% Inhibition” value was -8% and the Z score was 1.46.
`COCc1cnc(NC(=O)NC2(c3ncccn3)CCOCC2)s1` was tested, and the “% Inhibition” value was 52% and the Z score was -0.94.
For `COc1ccc(-[n+]2c(-c3ccc(-c4ccccc4)cc3)cn3c2COCC3)cc1`, the “% Inhibition” value was 58% and the Z score was -11.93.
In the case of `CCn1ncc(C(CC(=O)c2ccccc2)CC(=O)c2ccccc2)c1C`, the “% Inhibition” value is reported as -8% and the Z score is reported as 1.07.
In the case of `Cc1ccc(CNC[C@H](O)c2cccnc2)c(Br)c1`, the “% Inhibition” value is reported as 7% and the Z score is reported as -0.68.
For `COCCCn1c(NS(=O)(=O)c2ccc3ccccc3c2)c(S(=O)(=O)c2ccc(C)cc2)c2nc3ccccc3nc21`, the “% Inhibition” value was 57% and the Z score was -8.33.
With `CN(CCO)C[C@@H]1CN(C(=O)C2(c3ccccc3)CCCC2)C[C@@H]1CO` the “% Inhibition” value was -27% and the Z score was 2.7.
`c1ccc(-c2nc(CN3CCc4ccccc4C3)cs2)cc1` was tested, and the “% Inhibition” value was -1% and the Z score was 0.12.
`O=C(CC(c1ccccc1)c1ccccc1)N1CC(=O)N2CCc3ccccc3[C@@H]2C1` was tested, and the “% Inhibition” value was 39% and the Z score was -5.29.
`O=C1CCN(Cc2cc3cc4c(cc3nc2-c2ccc(Cl)cc2)OCO4)CCN1` was tested, and the “% Inhibition” value was 2% and the Z score was -0.18.
For `Cc1cccc(CN2CCC[C@@](O)(CN3CCN(CC4CC4)CC3)C2=O)c1`, the “% Inhibition” value was -10% and the Z score was 1.1.
`OC(CN1CCOC2CCCCC21)Cn1cccn1` (centres undefined) was tested, and the “% Inhibition” value was -5% and the Z score was 0.7.
For `Cc1cc([C@H](Nc2ccccn2)c2ccccc2)c(NC(=O)c2ccccc2)s1`, the “% Inhibition” value was 31% and the Z score was -0.7.
`COc1cccc(C(=O)C[n+]2cc(-c3ccc(Br)cc3)n(C)c2N)c1` was tested, and the “% Inhibition” value was 35% and the Z score was -0.41.
In the case of `CN1C(=O)C2(CCN(C(=O)CN3C(=O)OC(C)(C)C3=O)CC2)c2ccccc21`, the “% Inhibition” value is reported as -7% and the Z score is reported as 0.88.
With `COc1ccc2c(c1)C1(CC1)CN(C(=O)Nc1ccnnc1C)C2` the “% Inhibition” value was -11% and the Z score was 2.25.
`COc1ccc(C2CC(c3ccc(C)cc3)n3ncnc3N2C(=O)c2ccccc2)cc1` (centres undefined) was tested, and the “% Inhibition” value was 32% and the Z score was -3.62.
In the case of `Cc1n(CC(=O)c2ccccc2)c2ccccc2[n+]1CC(=O)c1ccccc1`, the “% Inhibition” value is reported as 59% and the Z score is reported as -12.26.
With `O=C(c1n[nH]c2c1CCCCCC2)N1CCC(c2nc(C3CCOCC3)no2)CC1` the “% Inhibition” value was -3% and the Z score was 0.4.
`CCc1cc(N2CCCO2)nc(-c2ccncc2)n1` was tested, and the “% Inhibition” value was 1% and the Z score was -0.06.
In the case of `O=C(Cc1ccc2[nH]c(=O)[nH]c2c1)N1CCOC[C@@H]1CC1CCC1`, the “% Inhibition” value is reported as 2% and the Z score is reported as -0.19.
